Screens as filed in PubChem BioAssay.
Compounds with a hit are over-represented: about 2.8% of the library has one in this group of screens.
Akt phos inh = inhibitors of Akt phosphorylation. activity change, % for hits at 50 µM. Neuro2A IGF-stimulated pAkt S473 HTRF, 20 min; hits give low values. 0.32% of 360,000 active; in the data active = activity change below about -80%; inconclusive = mostly about -51% to -80%
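Neuro2A cells (4,500/well, DMEM with 0.5% FBS) were treated with compound at a single 50 µM final concentration, stimulated with 6 nM IGF for 20 min at 37 °C, and lysed. Phospho-Akt Ser473 was read by HTRF as 665/615 ratio ×10^4.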
LDHA inh = blocks human lactate dehydrogenase A; P00338; purified LDHA, NADH/diaphorase-resazurin fluorescence; hits give low values; activity change, % (values are at about 110 or 230 µM); 0.15% of 480,000 active; AID 1347041; in the data active = activity change below about -30%; inconclusive = mostly about -25% to -30%
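Resorufin fluorescence (ex540/em590), read at 0 and 20 min after diaphorase/resazurin addition, reports the NADH left after a 5 min room-temperature reaction of 2 nM human LDH5 with 0.06 mM NADH and 0.2 mM pyruvate.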
D3 antag = D3 dopamine receptor (human) antagonism; P35462; D3R cells, DiscoveRx beta-arrestin luminescence, antagonist mode; hits give low values; max response, negative = inhibition, %; 2.5% of 360,000 active; AID 652054; in the data active = max response below about -50%; inconclusive = no clear call, values can overlap the other calls
Target sequence (P35462 whole entry, looked up): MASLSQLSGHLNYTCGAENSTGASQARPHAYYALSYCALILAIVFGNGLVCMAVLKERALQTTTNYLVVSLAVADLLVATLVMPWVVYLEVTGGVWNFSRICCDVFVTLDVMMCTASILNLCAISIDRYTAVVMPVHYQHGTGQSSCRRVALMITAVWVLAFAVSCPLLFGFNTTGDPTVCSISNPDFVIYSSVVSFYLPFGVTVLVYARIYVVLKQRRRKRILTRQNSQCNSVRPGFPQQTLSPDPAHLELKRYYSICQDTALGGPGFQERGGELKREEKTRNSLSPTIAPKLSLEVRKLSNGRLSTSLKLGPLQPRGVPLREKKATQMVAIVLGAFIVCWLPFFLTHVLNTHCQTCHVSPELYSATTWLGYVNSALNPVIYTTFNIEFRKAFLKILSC
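Cells plated overnight at 1500 cells/well, then exposed to library compounds with dopamine controls for 90 minutes at 37 degrees C. DiscoveRx reagent added for 30–60 minutes at room temperature; luminescence read, quantitative HTS format.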
RGS4 inh = blocks human RGS4-accelerated GTP hydrolysis | Transcreener GDP fluorescence polarization, RGS4-accelerated GTP hydrolysis | 0.039% of 390,000 active | P49798 | Potency, µM (top dose mostly 114 µM), most hits filed as inhibitors; active = well fitted inhibition curve with a large enough effect; inconclusive = small, poorly fitted or top-dose-only effect; inactive = no such curve, though single readings can be large or run the other way; note: nearly all actives have a fitted effect of over 75% in size
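MLSMR compounds (23 nl, pin-transferred) preincubated 10 min at room temperature with a 500nM (2x) first reagent, then RGS4 at 900nM (2x) plus Transcreener GDP mix added; fluorescence polarization (620/688 nm) read before and after 90 min at 30 °C.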
PI4K2A inh = blocks human PI4K2A kinase activity | activity change, negative = inhibition, % at 76.9 µM | Q9BTU6 | 0.13% of 420,000 active | purified PI4K2A, ADP-Glo luminescence, 1 h; hits give low values | AID 1346378; in the data active = activity change below about -50%; inconclusive = mostly about -30% to -49%
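Compounds are screened against recombinant PI4K2A using PI as substrate and ATP, the latter dispensed at 300 microM. Reactions run one hour at ambient temperature before ADP-Glo detection; full inhibition defined by wells lacking enzyme.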
DRD3 agonist = agonists of human D3 dopamine receptor; P35462; D3R DiscoveRx beta-arrestin cells, luminescence, 90 min; max activation, %; 0.58% of 410,000 active; AID 652048; in the data active = max activation above about 30%
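Cells at 1500/well, incubated overnight, then treated with pinned compounds (dopamine as control) for 90 min at 37 degrees C. DiscoveRx reagent added for 30 - 60 minutes at room temperature; luminescence read.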
Large screens that a line does not name were inactive.

CCOC(=O)C1CCN(Cc2cnc(Oc3ccc(OC)cc3)s2)CC1	D3 antag -55
Cc1cc2nc3ccc(=[N+](C)C)cc-3sc2cc1N	D3 antag -54.1, PI4K2A inh inconclusive
CCN(CC)CCN(C(=O)c1ccc2c(c1)CCCC2)c1nc2ccc(C)cc2s1	D3 antag -51
CCCC[n+]1c2ccccc2cc2ccccc21	D3 antag -93.7, RGS4 inh inconclusive
Cc1ccc2c(c1)C(C)CC(C)(C)N2C(=O)NC1CCCCC1 (centres undefined)	D3 antag -54
O=C(N/N=C/c1ccc(OCc2ccccc2)cc1)c1ccc(CSCc2ccccc2)cc1	none (no result: Akt phos inh, D3 antag, RGS4 inh, PI4K2A inh, DRD3 agonist)
CCOC(=O)C1CCN(Cc2cc(C(C)C)c(O)c(C(C)C)c2)CC1	D3 antag -69
O=C(Nc1ccc(Oc2ccc(NC(=O)c3ccco3)c(NC(=O)c3ccco3)c2)cc1)c1ccco1	D3 antag -92.6
Nc1ccccc1SC(CC(=O)c1ccccc1)c1ccc([N+](=O)[O-])cc1 (centres undefined)	D3 antag -51 (no result: RGS4 inh)
CN(CC(=O)NCCC#N)c1ccc(C(C)(C)C)cc1	none (no result: Akt phos inh, D3 antag, RGS4 inh, PI4K2A inh, DRD3 agonist)
Cc1ccc(NC(=O)C(Sc2ncccn2)c2ccccc2)cc1 (centres undefined)	none (no result: Akt phos inh, D3 antag, RGS4 inh, PI4K2A inh, DRD3 agonist)
CS(=O)(=O)c1ncc(Cl)c(C(=O)Nc2ccc(N3CCOCC3)cc2)n1	D3 antag -78, RGS4 inh inconclusive
COc1ccc(C2=C(C#N)C(=O)OC2)cc1	D3 antag -55.9
COc1ccc(CC2=CC(=O)c3ccccc3C2=O)cc1	D3 antag -56, RGS4 inh inconclusive
O=C(c1nnsc1S(=O)(=O)c1ccc(Cl)cc1)N1CCOCC1	D3 antag inconclusive
O=c1nc(-c2ccccc2Cl)c2cc(Br)ccc2[nH]1	none (no result: Akt phos inh, D3 antag, RGS4 inh, PI4K2A inh, DRD3 agonist)
CC(C)(C)c1cc(C=O)c(O)c(C(C)(C)C)c1	none (no result: Akt phos inh, D3 antag, RGS4 inh, PI4K2A inh, DRD3 agonist)
Brc1ccc2nc(-c3ccco3)c(Cc3ccsc3)n2c1	none (no result: RGS4 inh)
COc1ccc(S(=O)(=O)N2CCN(c3ccc(C)c(Cl)c3)CC2)c2ccccc12	none (no result: Akt phos inh, D3 antag, RGS4 inh, PI4K2A inh, DRD3 agonist)
COc1ccc(NC(=S)N2CCCN(Cc3cccc(Cl)c3)C2)cc1	D3 antag -80
CN(C)c1ccc(/C=C2\Oc3ccc(C#Cc4cccc(N)c4)cc3C2=O)cc1	DRD3 agonist 56
CCC1(c2ccc(NC(=O)c3ccc4c(c3)OCO4)cc2)CCC(=O)NC1=O (centres undefined)	none (no result: Akt phos inh, D3 antag, RGS4 inh, PI4K2A inh, DRD3 agonist)
CC(Sc1nnc2ccccn12)C(=O)Nc1ncc(Cl)cc1Cl (centres undefined)	D3 antag -50
CC(C)(C)c1cc(-c2nc(N)nc(N)n2)c(O)c(C(C)(C)C)c1	DRD3 agonist 48
c1ccc(-c2cn3nc4c(nc3n2)CCCC4)cc1	PI4K2A inh -52
Cc1cccc(NC(=O)c2nn(C(C)C)c(=O)c3ccccc23)c1C	none (no result: Akt phos inh, D3 antag, RGS4 inh, PI4K2A inh, DRD3 agonist)
CCN(CC)C(=O)Oc1ccc2oc(=O)c(-c3ccc(OC)cc3)c(C)c2c1	none (no result: Akt phos inh, D3 antag, RGS4 inh, PI4K2A inh, DRD3 agonist)
COc1cc(OC)c2ccc(=O)oc2c1C(CCN1CCCC(C)C1)c1ccc(N(C)C)cc1 (centres undefined)	D3 antag -60
O=c1c(C=Nc2ccc(Cl)cc2)c[nH]n1-c1cccc(Cl)n1	LDHA inh -52
CO[C@@H]1CN(C)C(=O)c2cc(NC(=O)NC3CCCCC3)ccc2OC[C@@H](C)N(CCc2ccccc2)C[C@H]1C	none (no result: RGS4 inh)
